RUNX1 binding intensity data for 40 sequences are collected here from the supplement of paper PMC10681739.
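Also: Full-length recombinant human ETS1 or RUNX1 bound to double-stranded 36-bp genomic probes on microarrays, detected by protein-specific primary antibody and Alexa488 secondary, spot fluorescence as median of four replicate spots.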

Sequence of RUNX1 (Q01196 whole entry): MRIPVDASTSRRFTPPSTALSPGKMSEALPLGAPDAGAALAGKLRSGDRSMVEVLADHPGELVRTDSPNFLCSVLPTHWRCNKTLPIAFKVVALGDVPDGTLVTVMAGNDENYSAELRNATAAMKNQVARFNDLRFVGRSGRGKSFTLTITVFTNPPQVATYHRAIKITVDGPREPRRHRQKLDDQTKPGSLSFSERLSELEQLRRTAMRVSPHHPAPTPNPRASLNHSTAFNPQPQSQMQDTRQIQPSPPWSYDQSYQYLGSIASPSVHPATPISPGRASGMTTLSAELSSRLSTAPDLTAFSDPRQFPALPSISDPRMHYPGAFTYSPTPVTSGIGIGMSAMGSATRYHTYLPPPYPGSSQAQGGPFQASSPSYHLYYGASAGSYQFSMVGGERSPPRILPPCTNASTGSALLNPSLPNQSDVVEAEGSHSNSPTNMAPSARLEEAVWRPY

The experiment addresses RUNX1 (UniProt Q01196). The experiment is described as follows: RUNX1 binding intensity (PBM fluorescence) in presence of ETS1, normalised to RUNX1-only experiment (arbitrary fluorescence units); higher = stronger binding. As to conditions: RUNX1 concentration 2 nM; ETS1 concentration 25 nM. As to the method:
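Cooperative gcPBM on 36-bp genomic probes with neighbouring ETS1 and RUNX1 sites. Recombinant human RUNX1 (2 nM) was incubated alone or with ETS1 (25 nM) and detected with anti-RUNX1 antibody plus Alexa488 secondary. Values are medians over 4 replicate spots; the RUNX1+ETS1 data were normalised to the RUNX1-only data. The probes sit in constant array flanks that are not printed.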
As to GCCCCCATGCTTCCTGTTGTGGGAGATGAAGTGTGG, the RUNX1 binding intensity was determined as 1650.
Under CATGGTGGTGACGCAGGATGTGGTGGTGGTGTAGAA stands 937.
As for CGCCTGCCCCACTTCCGCCCGGACCCGCAGCCCCTA, the figure is 3610.
As for CTTCTGAGAGGAGGATGTGGTCAGATACCTACAAAT, the figure is 1650.
Take CTACGACTTCCGTGATGCCTTGCGGTTGCTGTAGCC: the RUNX1 binding intensity turned out to be 8450.
Under GTGTTTCCTCTTTGTTTTGGGGCTGTGGTTGCCACA stands 3180; under GTAAATAAAGAGGAAGTCCCTATGCGGGGGATGGGG, 884.
As for TCTGGGACAGGAAAGACTTGTGGTTACTGCTGTTGA, the figure is 3160; as for ACTTGACTTCCTGTGGGGTGTGTGGTGTCTGCACTT, 2010.
As for TGCTCAGAAGGGCATCCGGTTGCGGAGAAGGTACAC, the figure is 1370; as for GGCGGCTTCCGGGATCTGCCTGGCGGTTGCTTTGTC, 2140.
On to CCTACACTTCCCAGAGAACCTAGCGGTTACGCCAAC, for which the RUNX1 binding intensity was 1560.
As for GCAACGGAGTCCGGAAGAACCACAGAGACGCGGCTC, the RUNX1 binding intensity came to 858.
Under GGGCGGGTCAGCGGAAGTGAGGGCGGTTGAGGCTGG stands 1320; under CACCTCAGCTTCCTGTGTAGCTGGGACCACAGGCAT, 1560.
As for AGACGGGACCGGAAGCCGGGCCGCAGGCGGCCGGGC, the figure is 1240; as for AACCCACCGGATGGAAGCTGCCACTCAGCCGCAGGA, 1030.
As for ATGCTAGAAAGCAGGAAGCCACAGACACGCCCCAAC, the figure is 875.
As for GCCACACAGGCAGGAAAGCCACAGCCCACGTCTCCG, the RUNX1 binding intensity is 885.
Take CGCCGCTCAACTTCCGGCAACCACAGCTCTCTCTGA: the RUNX1 binding intensity stood at 3150.
Under ACCCCAGGTACCGGAAGACCACAATTCCCAGGAGTC stands 1880.
As for CGGGAACACCCACTTCCGCCACAGACCTGCTCAAAA, the figure is 3820.
On to AGGAGCCGGAAGTCCCGCCCACGCACCCCCCGCAGG, for which the RUNX1 binding intensity was 1770.
As for AGGTTTTGAAAGAGGAAACCACATACCCGAAAACCA, the figure is 1160; as for GCCCAGTTCTCGCATCCGGTCTGCGGCGCGCTCGGG, 1840; as for AACATCCGGTTCCCGGTTCTGCCCCCTACCGCAGCT, 3920.
Under AGACCCGGAAATGGTGGGTGTTTCTTGCAACCACGG stands 1240; under AACAGCACACAGGAAGTTACCGCTGAAGCAAAGGAG, 1250; under CCAGCCCAGGAAACAAGGAACCCCAAAGCCACAGGA, 979.
Under GGAGAGTTGACTTCCGGCGGCTTGTGGGAGTGCTGG stands 1820.
As to GCCTCCTCCCATTTCCTCCATGTGGTCAATCCAGTT, the RUNX1 binding intensity worked out at 3860.
Under GTTGTCTTGCCCAAAGGAAGTGGTTACTAGACCAGA stands 1490.
As for TAGACTAACAGGGGAGGAAGTGGGTTGCAAGCCGTG, the figure is 868; as for AAAAGGCACCAGGAAATGACAGCACCGCAGCACGCC, 871; as for TTGCTCCCGGAAGCCCCGCCCGACCGCGGCTCCTGA, 1210.
For the sequence CCCAATTTCCTTTGCTCTGCTGTCTGCCAACCGCAA, the RUNX1 binding intensity worked out at 4340.
Under GGCAACCTGAGCTTCCGTGTAAAACCACAGTGTGAC stands 1290.
Take CCACCCTCCGTCCGGCCGCGACCGCGAGGAGGAAGA: the RUNX1 binding intensity turned out to be 1130.
Under ACAGATCCAAGGAAGCATATCCCGCAAGCAACTGTT stands 875; under CAAAGTGATGGGGGAAATGGTTGTGGTTTTGGGTGG, 1500.
